Assay outcomes: PubChem, National Center for Advancing Translational Sciences (NCATS)
Many of the other results were omitted from the sample, so hits are more common in it than they were.
ClpP mod: qHTS Assay for Activators of ClpP. AID 651965, 2013. Potency, µM (highest dose often 57.5 µM). 340,000 compounds, 1.9% hits. purified B. subtilis ClpP, FRET peptide cleavage, 20 min; active means well fitted falling curve with a large enough effect; inconclusive means small, poorly fitted or top-dose-only effect; inactive means no such curve, though single readings can be large or run the other way; further: the source files actives as falling curves though it sought activators and does not explain the sign; nearly all actives have a fitted effect of over 65% in size
Target sequence (P80244 whole entry, looked up): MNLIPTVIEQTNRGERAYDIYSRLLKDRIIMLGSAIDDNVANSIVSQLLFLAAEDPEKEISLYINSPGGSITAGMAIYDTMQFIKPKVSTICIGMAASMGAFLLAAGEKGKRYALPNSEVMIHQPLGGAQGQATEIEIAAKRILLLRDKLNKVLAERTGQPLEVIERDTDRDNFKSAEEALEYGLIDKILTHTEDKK
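FRET quenching reversal measured ClpP activation: 10 microg/mL B. subtilis ClpP at pH 8 with the FRET-FV decapeptide, read at 430 nm after 320 nm excitation. The 20-min minus 0-min signal was scaled between DMSO/no-enzyme wells and ADEP (5.8 microM final).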
GALK inh: inhibitors of human galactokinase | Purified GALK, Kinase-Glo residual ATP luminescence | Potency, µM (series often up to 57.5 µM), hits mostly inhibitors | 270,000 compounds, 0.007% hits | AID 1868
Target sequence (P51570 whole entry, looked up): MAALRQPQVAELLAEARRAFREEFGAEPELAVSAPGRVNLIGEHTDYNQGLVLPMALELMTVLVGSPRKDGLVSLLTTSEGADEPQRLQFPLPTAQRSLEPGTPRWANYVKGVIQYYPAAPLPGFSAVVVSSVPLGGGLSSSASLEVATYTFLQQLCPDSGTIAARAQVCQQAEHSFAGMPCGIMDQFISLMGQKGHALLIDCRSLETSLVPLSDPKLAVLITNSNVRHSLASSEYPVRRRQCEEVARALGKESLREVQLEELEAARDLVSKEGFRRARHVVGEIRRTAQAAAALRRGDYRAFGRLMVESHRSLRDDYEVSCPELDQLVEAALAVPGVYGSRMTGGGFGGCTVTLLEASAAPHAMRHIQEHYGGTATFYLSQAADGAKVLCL
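Compounds were pin-transferred into ATP buffer (35 uM final), then GALK plus galactose (5 nM, 100 uM final) was added. After 1 h at room temperature, Kinase-Glo Plus was added and luminescence read after 10 min.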
Eya2 phos inh: Eya2 (human) phosphatase inhibition. 330,000 compounds, 0.006% hits. Potency, µM (titrated, usually from 76.9 µM), actives largely listed as inhibitors. recombinant Eya2, OMFP fluorescence dephosphorylation (OMFP is methylfluorescein phosphate). O00167. AID 488837
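Eya2 (0.2 uM) preincubated 10 min at ambient with compound, then OMFP substrate added at 50 uM; 10 min reaction in 50 mM HEPES pH 7.5, 50 mM NaCl, 5 uM MgCl2, 0.05% BSA, 1 mM DTT. Fluorescence read at Ex 485/Em 525 nm.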
USP2a block: inhibitors of human ubiquitin-specific protease USP2a. O75604. USP2 core, Ub-CHOP2 coupled fluorogenic reporter, 485/531. Potency, µM (top dose mostly 38.3 µM), most hits filed as inhibitors. 330,000 compounds, 0.01% hits
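USP2 core (10nM final) preincubated 30min RT with compound in 20mM Tris-HCl pH 8.0, 2mM CaCl2, 2mM beta-mercaptoethanol, 0.05% CHAPS; 25nM Ub-CHOP2 plus 25nM reporter substrate added, fluorescence (Ex485/Em531) read after 60min.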
Of the large screens only hits and unclear results are named; the others gave an inactive call. Unless noted, the call rests on the fitted dose curve; in most records, active means well fitted inhibition curve with a large enough effect; inconclusive means small, poorly fitted or top-dose-only effect, or effect the other way; inactive means flat fitted curve, though single readings scatter.

CCCCNC(=O)c1cc2c(=O)n3cccc(C)c3nc2n(Cc2ccncc2)c1=N	ClpP mod 3.5µM
Cc1nn(-c2ccc(F)cc2)c2nc(N)c(C#N)c(-c3ccc(O)c(O)c3)c12	none (no result: GALK inh)
COCCNC(=O)c1cc2c(=O)n3cccc(C)c3nc2n(Cc2ccncc2)c1=N	none
CCOC(=O)CNC(=O)c1ccc2[nH]c3ccccc3c2c1	none
O=C(Nc1ccccc1-c1nnc(SCc2ccc(Cl)cc2)o1)c1ccccc1	ClpP mod 10µM
CC1(C)CC(=O)C2=C(C1)N(CCN1CCOCC1)C1=C(C(=O)CC(C)(C)C1)C2c1ccc(Cl)cc1	none
Nc1ccc2c(c1)C/C(=C/c1ccco1)C2=O	ClpP mod 14µM
CC(C)(C)c1cc(NC(=O)CSc2nnc(N)s2)n(-c2ccccc2)n1	ClpP mod 28µM
Cc1ccc(C)c(N2CCN(C(=O)C3CCN(S(=O)(=O)c4ccc5[nH]c(=O)oc5c4)CC3)CC2)c1	none (no result: GALK inh, Eya2 phos inh, USP2a block)
COC(=O)c1ccccc1S(=O)(=O)NC(=O)c1ccccc1	ClpP mod 20µM
CC1(C)CC(=O)c2cc(C(=O)NNc3ccccc3)c(=O)n(-c3ccccc3)c2C1	none (no result: ClpP mod)
CCN(CC)c1ccc2cc(-c3nnc(-c4cccc(Cl)c4)o3)c(=O)oc2c1	ClpP mod 28.2µM (no result: GALK inh, Eya2 phos inh, USP2a block)
O=C(Cn1cc(SCc2ccc(Cl)cc2)c2ccccc21)N1CCOCC1	none
CCN1CCN(C(=O)Nc2cccc3ccccc23)CC1	ClpP mod 11µM
Cc1ccc(NC(=O)/C(=C/C=C/c2ccccc2)NC(=O)c2ccccc2)cc1	none
O=C(O)CSC1CC(=O)N(c2cccc(Cl)c2)C1=O (stereo not given)	none
CS(=O)(=O)N1CCCCC1CCN1CCCCC1 (stereo not given)	ClpP mod 28.2µM (no result: GALK inh, Eya2 phos inh, USP2a block)
O=C1CCCC/C1=C\Nc1ccccc1C(=O)O	ClpP mod 32µM
CCOc1ccc(CCNC(=O)c2[nH]c3cc(OC)ccc3c2Sc2ccccc2)cc1OCC	ClpP mod 22µM (no result: GALK inh, Eya2 phos inh, USP2a block)
CCN(C(=S)Nc1cc(S(=O)(=O)N2CCOCC2)ccc1Cl)c1cccc2ccccc12	ClpP mod 11µM
Clc1nc(Cl)nc(N(c2ccccc2)c2ccccc2)n1	none
FC(F)(F)c1cc(-c2ccco2)nc(NCc2ccccc2)n1	ClpP mod inconclusive
O=C(NCc1ccco1)c1cc(-c2cccs2)nc2ccccc12	ClpP mod 25µM
COc1ccc(C(=O)N/N=C/c2cc3ccccc3[nH]c2=O)cc1	ClpP mod 28µM
COCCNC(=O)CSCc1nc(-c2ccc(SC)cc2)oc1C	ClpP mod 25µM
CCOc1nc(NC(=O)NS(=O)(=O)c2cccc(Cl)c2)nc(-c2ccccc2)n1	ClpP mod 28µM
CCN(C)c1cc2c(c3c1ccn3C)C1CCC2C1 (stereo not given)	none (no result: GALK inh, Eya2 phos inh, USP2a block)
Nc1ccc(N(c2ccccc2)c2ccc(N)cc2)cc1	ClpP mod 35.5µM
Nc1nnc(SCC(=O)NCCOc2ccccc2)s1	ClpP mod 25µM
CCOc1ccc(CN2CCN(Cc3ccc4c(c3)c3ccccc3n4CC)CC2)cc1	ClpP mod 20µM (no result: GALK inh, Eya2 phos inh, USP2a block)
N#Cc1nc(-c2ccc(COc3ccc(Cl)cc3)o2)oc1N1CCCCC1	ClpP mod 28µM (no result: GALK inh, Eya2 phos inh, USP2a block)
C=CCOc1ccc2c(c1)C(=NO)c1cc(OCC=C)ccc1-2	none
Cc1ccc2c(c1C)-c1c(ccc(C)c1C)C(=O)C2=O	none (no result: GALK inh, Eya2 phos inh, USP2a block)
COc1cc(-c2ccccc2)nc2ccccc12	none
O=C(COc1cccc(Br)c1)N/N=C1\CCCc2ccccc21	none (no result: ClpP mod)
N#Cc1cn(-c2ccccc2)nc1-c1cc2ccccc2oc1=O	ClpP mod 32µM
COc1ccc(S(=O)(=O)Nc2cccc3c2O[C@H](CN(C)Cc2ccc(Cl)c(Cl)c2)[C@@H](C)CN([C@H](C)CO)C3=O)cc1	none (no result: GALK inh)
Cc1ccc(S(=O)(=O)N(CC(=O)Nc2ccc(Cl)c([N+](=O)[O-])c2)C2CCCCC2)cc1	ClpP mod 28µM
COc1ccc2c(c1)c1c(c(=O)n(Cc3ccccc3)c(=O)n1CC(=O)Nc1ccccc1OC)n2C	ClpP mod 20µM (no result: GALK inh, Eya2 phos inh, USP2a block)
COc1ccc(C(=O)Oc2ccc(/C=N/NC(=O)c3ccccc3OC)cc2[N+](=O)[O-])cc1	ClpP mod 28µM
O=C(Cn1cc(C(=O)c2cccs2)c2ccccc21)NC1CCCCC1	none
O=C(c1ccco1)N1CCN(S(=O)(=O)c2ccc3c(c2)CCN3C(=O)C2CCC2)CC1	none
CC(=O)OCC1OC(c2ccccc2)C(OC(C)=O)C(OC(C)=O)C1OC(C)=O (stereo not given)	none
O=C(NCC1(N2CCCCC2)CCCCC1)C1CC(=O)N(c2ccc3c(c2)OCCO3)C1 (stereo not given)	ClpP mod 8.9µM
O=c1[nH]c(Nc2ccccc2)cc2ccccc12	ClpP mod 28µM, GALK inh inconclusive, Eya2 phos inh inconclusive
O=C(COC(=O)c1ccccc1NCCO)Nc1ccc(S(=O)(=O)NC2=NCCCCC2)cc1	ClpP mod 14µM (no result: GALK inh, Eya2 phos inh, USP2a block)
O=C(O)/C=C/c1nc(-c2ccccc2)n2ccccc12	ClpP mod 32µM
O=C(NCC(O)CO)c1ccc2[nH]c3ccccc3c2c1 (stereo not given)	ClpP mod 28µM
N#Cc1nc(-c2cccc3ccccc23)oc1N1CCCCC1	ClpP mod inconclusive
Cc1cc(C(=O)NCCCn2ccnc2)sc1-c1ccccc1	ClpP mod 22µM
CC1CC(C)CN(c2oc(-c3ccccc3Cl)nc2C#N)C1 (stereo not given)	ClpP mod 11µM
Cc1ccc(NC(=O)CSc2nc(=O)n(CCCN3CCOCC3)c3c2CCCC3)cc1F	ClpP mod 32µM (no result: GALK inh)
Cc1cc(=O)c2cc(C(=O)Nc3ccccc3)ccc2[nH]1	none (no result: GALK inh, Eya2 phos inh, USP2a block)
C=CCN(CC=C)Cc1c(C)[nH]c2ccc(C(=O)OCC)cc2c1=O	ClpP mod 28.2µM
Cc1c(N)cccc1-n1cnnn1	none
CCC1(CC)NC(=S)NC1=S	ClpP mod 28µM (no result: GALK inh, Eya2 phos inh, USP2a block)
Cc1c2cccn2cc[n+]1C	ClpP mod 10µM
O=C(c1cccc(NS(=O)(=O)c2ccccc2)c1)N1CCCC1	none
CCCN(CCC)S(=O)(=O)c1ccc(C(=O)OCCN2C(=O)c3cccc4c(N5CCOCC5)ccc(c34)C2=O)cc1	ClpP mod 22µM (no result: GALK inh)
CC1=C(C(=O)OCC2CCCO2)C(c2ccncc2)C2=C(CCCC2=O)N1 (stereo not given)	ClpP mod 22µM
c1ccc2c(-c3nc(-c4ccncc4)no3)cccc2c1	ClpP mod 32µM
Cc1cc(C)c(-c2cc(C(F)(F)F)no2)c(=O)[nH]1	ClpP mod 18µM
Cc1ccc(S(=O)(=O)N(CC(=O)Nc2cccc([N+](=O)[O-])c2)C2CCCCC2)cc1	none
O=C(CCC(=O)c1ccc(Cl)cc1)OCC(=O)c1ccccc1	ClpP mod 31.6µM
Cc1nc2c(C(=O)NCCc3ccccc3)c[nH]n2c(=O)c1Cc1ccccc1F	none (no result: GALK inh, Eya2 phos inh, USP2a block)
CSc1nnc(C)c(=O)n1COC(=O)COc1ccccc1C	ClpP mod 28µM
CCc1nnc(NC(=O)CSc2nnc(-c3ccoc3C)n2-c2cccc(C)c2)s1	none
COc1nc(C)nc2c1sc1nc3c(cc12)COC(C)(C)C3	ClpP mod 28µM
